CYP2C9 inhib: blocks human cytochrome P450 2C9. inhibition, % at 5 µM. AID 777. CYP2C9 Supersomes, luciferin-H conversion, luminescence. 20% of 96,000 active. P11712;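 active = blocking of liver enzyme CYP2C9 beyond about 50% at 5 µM, limit read from the data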
CYP2C9 activ: activators of human CYP2C9. recombinant CYP2C9, luciferin-H conversion, luminescence; stronger effect = higher value; factor 1 = untreated enzyme, 0 = blocked. 1.4% of 96,000 active. activation factor at 5 µM. AID 1024;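 active = activation factor of 2 or more for CYP2C9 at a 5 µM dose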;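 note: 0 = sulfaphenazole-blocked wells and 1 = vehicle-only wells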
CYP2C19 inhib: blocks human cytochrome P450 2C19 | inhibition, % at 5 µM | AID 778 | P33261 | 21% of 96,000 active | CYP2C19 Supersomes, luciferin-H EGE luminescence, 30 min;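 active = CYP2C19 inhibition above a set limit at 5 µM in the primary screen, cut at about 50% in these data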;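 note: plate controls were negative control wells for no effect and 2.5 mM tranylcypromine positive control for full effect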
PTK2B oligo ant: Pyk2 (human) oligomerization antagonism | Q14289 | Q293 cells, Pyk2 FERM NanoBiT luminescence; stronger effect = lower value | z-score (the deposit names both 25 µM and 10 µM) | 0.83% of 99,000 active | AID 1347419;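 active = Z-score of -3 or lower, scaled per plate to the spread of control and sample wells; inactive = z-score above -3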;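 note: negative z-score means lost luminescence so less FERM oligomerization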
CYP2C19 activ: cytochrome P450 2C19 (human) activation; P33261; recombinant CYP2C19, luciferin-H EGE luminescence; stronger effect = higher value; 0 = fully inhibited enzyme, 1 = untreated enzyme; activation factor at 5 µM; 96,000 tested, under 10 active; AID 1025;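 active = activation factor of at least 2 at 5 µM in the primary screen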;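 note: 0 = wells with 2.5 mM tranylcypromine and 1 = vehicle-only wells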
Numbers without * were called inactive. Sampled rows, rich in hits. Any-hit rate of the full collection: about 28%.

CCOC(=O)c1cc2sc(C)cc2n1CC(=O)NCCc1ccccc1 was read as CYP2C9 inhib 46, CYP2C9 activ 0.5, CYP2C19 inhib 100*, PTK2B oligo ant 0.88 and CYP2C19 activ 0.
`Cc1cc(C(F)F)n2ncc(C(=O)N3CCc4ccccc4C3)c2n1` gave CYP2C9 inhib -91, CYP2C9 activ 1.9, CYP2C19 inhib 84*, PTK2B oligo ant -0.06 and CYP2C19 activ 0.2.
O=C(NCCc1c[nH]c2ccccc12)c1ccc(S(=O)(=O)NCc2ccco2)cc1 was read as CYP2C9 inhib 84*, CYP2C9 activ 0.2, CYP2C19 inhib 84*, PTK2B oligo ant 0.61 and CYP2C19 activ 0.2.
Screening C=CCNC(=O)c1onc(CSc2ccccc2)c1C(=O)O returned CYP2C9 inhib 31, CYP2C9 activ 0.7, CYP2C19 inhib 13 and CYP2C19 activ 0.9.
For Cn1c(=O)[nH]c(=O)c2c1nc(N1CCNCC1)n2Cc1cccc2ccccc12 the results were CYP2C9 inhib -19, CYP2C9 activ 1.2, CYP2C19 inhib -14, PTK2B oligo ant 1.4 and CYP2C19 activ 1.1.
Screening Cc1ccc(C(=O)Nc2ccon2)cc1S(=O)(=O)N1CCOCC1 returned CYP2C9 inhib 2, CYP2C9 activ 1, CYP2C19 inhib -7, PTK2B oligo ant -0.16 and CYP2C19 activ 1.1.
`CN/S(=N/S(=O)(=O)c1ccccc1)c1ccc(C)cc1` (stereo unspecified) gave CYP2C9 inhib 26, CYP2C9 activ 0.7, CYP2C19 inhib 76*, PTK2B oligo ant 0.69 and CYP2C19 activ 0.2.
Screening CC(=O)Nc1ccc(S(=O)(=O)Nc2nc3ccccc3nc2Sc2nncn2C)cc1 returned CYP2C9 inhib 44, CYP2C9 activ 0.6, CYP2C19 inhib -22, PTK2B oligo ant 2.3 and CYP2C19 activ 1.2.
`COC(=O)Cn1cnc2sc(C)c(S(=O)(=O)N3CCN(c4ccccc4OC)CC3)c2c1=O` gave CYP2C9 inhib 51*, CYP2C9 activ 0.5, CYP2C19 inhib 27, PTK2B oligo ant 1.5 and CYP2C19 activ 0.7.
COc1ccc(CCNC(=S)Nc2cc(C)ccc2C)cc1 was read as CYP2C9 inhib 54*, CYP2C9 activ 0.5, CYP2C19 inhib 67*, PTK2B oligo ant 0.44 and CYP2C19 activ 0.3.
Screening O=c1cc(NCc2ccco2)[nH]c(=O)n1-c1ccc(Br)cc1 returned PTK2B oligo ant 0.59.
`O=C(COc1ccc(Cl)cc1)N1CCN(C(=O)c2cccc(F)c2)CC1` gave CYP2C9 inhib -1, CYP2C9 activ 1, CYP2C19 inhib 23, PTK2B oligo ant 1.5 and CYP2C19 activ 0.8.
`Cc1nc2ccc(NC(=O)c3c(-c4ccccc4)noc3C)cc2s1` gave CYP2C9 inhib 41, CYP2C9 activ 0.6, CYP2C19 inhib 38, PTK2B oligo ant 0.01 and CYP2C19 activ 0.6.
Screening O=C(COc1ccccc1)N1CCN(C(=O)c2cccc(F)c2)CC1 returned CYP2C9 inhib 4, CYP2C9 activ 1, CYP2C19 inhib 8, PTK2B oligo ant -0.12 and CYP2C19 activ 0.9.
`CC(C)[C@H](NC(=O)NCCc1ccc(Cl)cc1)C(=O)O` gave CYP2C9 inhib 12, CYP2C9 activ 0.9, CYP2C19 inhib -4, PTK2B oligo ant 0.04 and CYP2C19 activ 1.
O=c1cc(CO)oc(CN2CCN(CCO)CC2)c1O was read as CYP2C9 inhib 14, CYP2C9 activ 0.9, CYP2C19 inhib 29, PTK2B oligo ant -0.11 and CYP2C19 activ 0.7.
`Cc1oc2c(C)c3oc(=O)c4c(c3cc2c1C)CCCC4` gave CYP2C9 inhib 50*, CYP2C9 activ 0.5, CYP2C19 inhib 96*, PTK2B oligo ant 1.4 and CYP2C19 activ 0.
`Nc1c(-c2ccccc2Cl)cnn1-c1cccc([N+](=O)[O-])c1` gave CYP2C9 inhib -55, CYP2C9 activ 1.6, CYP2C19 inhib 18, PTK2B oligo ant -0.34 and CYP2C19 activ 0.8.
For C=CCOC(=O)/C(=C\c1cccc2ccccc12)NC(=O)c1ccccc1 the results were CYP2C9 inhib 78*, CYP2C9 activ 0.2, CYP2C19 inhib 82*, PTK2B oligo ant -1.4 and CYP2C19 activ 0.2.

Screens deposited in PubChem by Sanford-Burnham Center for Chemical Genomics.
